Here are results for seven molecules from PubChem BioAssay (Tox21).

Where “and” joins values, the source holds several entries; their conditions need not be identical. Identical values can stand only once. Records with an inconclusive call do not appear. Some structures have more than one record in an assay (separate samples or runs), and their calls can disagree. Calls of active or inactive are those of the source. Unless noted, calls follow the shape of the dose curve; as a rule, active = well fitted curve in the direction sought with a large enough effect in the repeat runs; inconclusive = weak or mixed curves; inactive = no such curve, though single readings can be large; an effect the other way counts as inactive or inconclusive.

Test [1] is described as follows: A CellTox Green Cytotoxicity Assay to monitor cytotoxicity in HEK293 cells - 32 hour (AID 1224881). Also: nearly all actives have a fitted effect of over 40% in size. Also: potency is read from the fitted curve at half-maximal effect. Put shortly:
(§1)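 Fluorescence from a DNA-binding dye excluded by viable cells was measured repeatedly in the same HEK293 wells (600 cells/well) during continuous compound exposure at 37 C. Each assay gives one read point: 0, 8, 16, 24, 32 or 40 h.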

Test [2] can be described thus: A CellTox Green Cytotoxicity Assay to monitor cytotoxicity in HepG2 cells - 0 hour (AID 1224882). Also: nearly all actives have a fitted effect of over 35% in size. Also: potency is read from the fitted curve at half-maximal effect. Put shortly:
(§2)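 Real-time cytotoxicity: fluorescence of a cell-impermeant cyanine dye binding DNA of dead HepG2 cells, measured repeatedly (0–40 h) during compound exposure at 37 C. Cells seeded 600/well with reagent, dosed after 5 h.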

Test [3] in a line: A CellTox Green Cytotoxicity Assay to monitor cytotoxicity in HepG2 cells - 32 hour (AID 1224883). Also: nearly all actives have a fitted effect of over 50% in size. Also: potency is read from the fitted curve at half-maximal effect. In a few lines: as §2
Test [4] is described as follows: A CellTox Green Cytotoxicity Assay to monitor cytotoxicity in HEK293 cells - 8 hour (AID 1224884). Also: nearly all actives have a fitted effect of over 35% in size. Also: potency is read from the fitted curve at half-maximal effect. In a few lines: as §1
Test [5] is described as follows: qHTS RealTime-Glo MT Cell Viability Assay in HepG2 cells - 16 hour (AID 1224885). Also: nearly all actives have a fitted effect of over 50% in size. In a few lines: (§3)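 Real-time, nonlytic viability: 600 HepG2 cells/well mixed with NanoLuc enzyme plus prosubstrate; 5 h settle, compound (DMSO) added by pintool; luminescence monitored over 40 h at 37 C.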
(In general: In qHTS, concentration-response curves come from the screen itself.)

Test [6] can be described thus: qHTS RealTime-Glo MT Cell Viability Assay in HEK293 cells - 24 hour (AID 1224886). Also: top concentration of the series differs between compounds; nearly all actives have a fitted effect of over 50% in size. In a few lines: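 Cells + reagent dispensed (600 cells/well, HEK293) → 5 h at 37 C/5% CO2 → 23 nL compound in DMSO pinned → 40 h at 37 C → luminescence read at 0, 8, 16, 24, 32, 40 h.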
The nature of test [7]: qHTS RealTime-Glo MT Cell Viability Assay in HEK293 cells - 8 hour (AID 1224887). Also: top concentration of the series differs between compounds; nearly all actives have a fitted effect of over 50% in size. In a few lines: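 Luminescence, which tracks viable cell number through reduction of the prosubstrate to a NanoLuc substrate, was read over continuous 37 C culture. Cells (600/well) were premixed with reagent and rested 5 h before 23 nL of compound in DMSO was pinned.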
The nature of test [8]: A CellTox Green Cytotoxicity Assay to monitor cytotoxicity in HEK293 cells - 16 hour (AID 1224888). Also: nearly all actives have a fitted effect of over 35% in size. In a few lines:
as §1

Test [9] is described as follows: qHTS RealTime-Glo MT Cell Viability Assay in HepG2 cells - 0 hour (AID 1224889). Also: nearly all actives have a fitted effect of over 50% in size. Put shortly:
as §3

Test [10] can be described thus: qHTS assay to identify small molecule antagonists of the estrogen receptor alpha (ER-alpha) signaling pathway using the BG1 cell line in the presence of 0.1 nM 17-beta-estradiol - cell viability counter screen (AID 1259241). Also: nearly all actives have a fitted effect of over 40% in size. Put shortly:
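Estradiol-stimulated (0.1 nM) VM7Luc4E2 cells exposed to compounds 22 hr; viability measured by fluorescence of cleaved CellTiter-Fluor substrate after 30 min.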

The target in test [11] is Estrogen receptor (Homo sapiens) (UniProt P03372). Kind of test: qHTS assay to identify small molecule antagonists of the estrogen receptor alpha (ER-alpha) signaling pathway using the BG1 cell line in the presence of 0.1 nM 17-beta-estradiol (AID 1259244). Also: nearly all actives have a fitted effect of over 50% in size. Also: potency is read from the fitted curve at half-maximal effect. In a few lines: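 Luciferase luminescence (ONE-Glo, 30 min at room temperature) was read after 22 hr at 37C exposure to compounds plus 17beta-estradiol at 0.1 nM final. Cells were VM7Luc4E2 with endogenous ER-alpha and an ERE-driven luciferase, pre-cultured 5 days in hormone-depleted medium.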

The nature of test [12]: qHTS assay to identify small molecule HDAC inhibitors (AID 1259364). Also: nearly all actives have a fitted effect of over 45% in size. Also: potency is read from the fitted curve at half-maximal effect. Put shortly:
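Luminescence read after 30 min room-temperature HDAC-Glo incubation measures cellular class I/II HDAC activity. Compounds were applied for 2 hr at 37 C to HCT-116 wild-type cells seeded the day before.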

Test [13] is described as follows: qHTS assay to identify small molecule HDAC inhibitors - cell viability counter screen (AID 1259365). In a few lines:
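After overnight seeding at 1,500 cells per well, wild-type HCT-116 cultures took up compounds in DMSO for 2hr at 37 C. Viable cell content came from luminescence with CellTiter-Glo.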

Test [14] in a line: qHTS assay to identify small molecule agonists of the sonic hedgehog signaling (Shh) pathway - cell viability counter screen (AID 1259366). Also: nearly all actives have a fitted effect of over 50% in size. Put shortly: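 Same-well cytotoxicity read. Gli1-Luc reporter 3T3 cells; compounds 24hr, 37C/5% CO2; CellTiter-Fluor fluorescence.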
A short description of test [15]: qHTS assay to identify small molecule antagonists of the sonic hedgehog signaling (Shh) pathway - cell viability counter screen (AID 1259367). Also: nearly all actives have a fitted effect of over 55% in size. Put shortly:
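CellTiter-Fluor signal in conditioned medium-stimulated 3T3 Gli1-Luc cells, 23 hr compound exposure, 37C.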

Test [16] is described as follows: qHTS assay to identify small molecule agonists of the sonic hedgehog signaling (Shh) pathway (AID 1259368; calls by dose curve;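 also: NIH/3T3-derived 3T3Gli1-Luc cells carrying a stable Gli1-driven firefly luciferase reporter; series mostly up to about 92 µM; nearly all actives have a fitted effect of over 15% in size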). In a few lines:
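Luminescence was read after 30 min at room temperature with luciferase reagent. Before that, 3T3Gli1-Luc cells (NIH/3T3 clone, stable Gli1-Luc reporter; 2,000/well) were exposed to compounds for 24 hr at 37C, 5% CO2, compounds being added 4 hr post-plating.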

The nature of test [17]: qHTS assay to identify small molecule antagonists of the androgen receptor (AR) signaling pathway using the MDA cell line in the presence of 0.5 nM R1881 - cell viability counter screen (AID 1259242). Also: nearly all actives have a fitted effect of over 45% in size. In a few lines: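 Live-cell protease activity was measured by CellTiter-Fluor fluorescence after 30 min. Before that, MDA-kb2 MMTV-luciferase cells had 16 hr at 37C without CO2, exposed to test compounds and 0.5 nM R1881 final.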

Test [18] is described as follows: A CellTox Green Cytotoxicity Assay to monitor cytotoxicity in HepG2 cells - 8 hour (AID 1224890). Also: nearly all actives have a fitted effect of over 45% in size. Also: potency is read from the fitted curve at half-maximal effect. In a few lines:
as §2

Test [19] has as its target Androgen receptor (Homo sapiens) (UniProt P10275). Nature of the test: qHTS assay to identify small molecule antagonists of the androgen receptor (AR) signaling pathway using the MDA cell line in the presence of 0.5 nM R1881 (AID 1259243). Also: nearly all actives have a fitted effect of over 50% in size. Also: potency is read from the fitted curve at half-maximal effect. In a few lines:
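Luminescent reporter readout (ONE-Glo, 30 min, room temperature) after 16 hr co-treatment of MDA-kb2 cells with test compounds and 0.5 nM R1881 final, at 37C without CO2. The MMTV-driven luciferase responds to both AR and GR.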

Test [20] can be described thus: qHTS assay to identify small molecule phospholipidosis (PLD) inducers (AID 1259344; active = well fitted curve in the direction sought with a large enough effect; an effect the other way counts as inactive or inconclusive). Put shortly:
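Accumulated phospholipid, stained red by LipidTOX during 24 h compound treatment of HepG2 cells at 37 C, is quantified from images as pit number and intensity, normalised per cell using Hoechst-stained nuclei.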

Chain of Androgen receptor (Homo sapiens) (P10275 whole entry, looked up): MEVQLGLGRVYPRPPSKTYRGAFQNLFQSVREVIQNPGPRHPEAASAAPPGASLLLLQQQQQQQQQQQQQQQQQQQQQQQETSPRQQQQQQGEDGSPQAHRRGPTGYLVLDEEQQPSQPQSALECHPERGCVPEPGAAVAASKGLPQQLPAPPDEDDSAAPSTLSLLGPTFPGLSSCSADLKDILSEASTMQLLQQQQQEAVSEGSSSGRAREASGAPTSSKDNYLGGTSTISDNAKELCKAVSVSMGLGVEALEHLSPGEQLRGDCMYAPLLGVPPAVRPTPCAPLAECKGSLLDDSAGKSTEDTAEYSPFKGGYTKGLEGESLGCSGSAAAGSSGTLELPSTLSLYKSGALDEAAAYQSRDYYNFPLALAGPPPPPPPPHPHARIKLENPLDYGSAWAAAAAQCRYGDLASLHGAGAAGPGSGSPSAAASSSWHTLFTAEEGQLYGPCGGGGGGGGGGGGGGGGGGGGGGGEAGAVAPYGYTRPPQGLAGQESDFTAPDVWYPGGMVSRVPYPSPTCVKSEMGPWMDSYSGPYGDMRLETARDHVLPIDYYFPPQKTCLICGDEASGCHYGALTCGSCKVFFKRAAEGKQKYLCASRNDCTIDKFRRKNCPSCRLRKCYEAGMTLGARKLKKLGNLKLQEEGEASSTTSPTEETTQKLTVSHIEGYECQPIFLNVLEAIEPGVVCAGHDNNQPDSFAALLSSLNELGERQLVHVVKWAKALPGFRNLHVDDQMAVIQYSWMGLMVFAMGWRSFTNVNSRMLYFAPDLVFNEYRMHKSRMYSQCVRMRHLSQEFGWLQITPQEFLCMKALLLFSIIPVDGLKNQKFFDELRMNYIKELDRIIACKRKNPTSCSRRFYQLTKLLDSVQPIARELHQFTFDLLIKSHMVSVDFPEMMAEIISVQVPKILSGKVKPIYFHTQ
Chain of Estrogen receptor (Homo sapiens) (P03372 whole entry, looked up): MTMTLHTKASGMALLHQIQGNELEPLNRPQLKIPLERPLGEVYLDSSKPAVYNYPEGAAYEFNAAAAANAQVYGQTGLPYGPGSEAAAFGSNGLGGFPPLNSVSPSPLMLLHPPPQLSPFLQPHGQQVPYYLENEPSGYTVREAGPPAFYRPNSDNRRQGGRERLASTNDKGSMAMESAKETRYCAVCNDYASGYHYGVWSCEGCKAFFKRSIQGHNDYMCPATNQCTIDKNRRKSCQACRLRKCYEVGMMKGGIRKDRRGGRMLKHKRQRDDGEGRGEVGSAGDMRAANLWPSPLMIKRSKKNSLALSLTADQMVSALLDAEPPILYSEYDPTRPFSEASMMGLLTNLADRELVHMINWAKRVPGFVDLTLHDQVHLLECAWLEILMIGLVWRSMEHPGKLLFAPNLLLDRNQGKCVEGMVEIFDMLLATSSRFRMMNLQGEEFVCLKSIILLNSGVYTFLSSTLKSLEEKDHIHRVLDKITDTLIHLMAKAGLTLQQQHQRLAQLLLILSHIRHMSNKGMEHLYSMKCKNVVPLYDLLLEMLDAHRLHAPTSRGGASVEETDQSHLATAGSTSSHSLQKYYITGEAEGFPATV

Consider `CCCCOCCOC(C)=O`, for which the Potency entry in [1], in test [2], in test [3], in [4], in [5] and in test [6] was “inactive” each time. The Potency entry in test [7], in test [8], in test [9], in test [10], in test [11] and in test [12] was “inactive” throughout. Moreover, the Potency entry in [13], in test [14], in [15] and in test [16] was “inactive” throughout.

Take `CCOC(=O)c1ccccc1N`: the Potency entry in test [1], in test [5], in test [6], in test [7], in test [8] and in test [9] was “inactive” throughout. In addition, the Potency entry in test [10], in [17], in test [11], in test [12], in [13] and in test [15] was “inactive” each time. In addition, the Potency entry in [16] was “inactive”. The Potency result in [2] was “inactive and 43.6 µM (active)”; in test [3], “inactive and 54.9 µM (active)”; in [4], “inactive and 43.6 µM (active)”.

On to `CCCCOCC1CO1` (stereo unspecified), for which the Potency result in test [1] is “inactive and 19.5 µM (active)”; in [2] it was “inactive and 38.9 µM (active)”; in [3] it was “inactive and 43.6 µM (active)”; in [4], “inactive and 24.5 µM (active)”; in test [18], “inactive and 43.6 µM (active)”. In addition, the Potency entry in test [5], in [6], in test [7], in test [9], in test [10] and in [11] was “inactive” in each case. Moreover, the Potency entry in test [12], in [13], in test [14] and in [15] was “inactive” each time.

In the case of `Clc1ccccc1-c1nnc(-c2ccccc2Cl)nn1`, the Potency entry in test [1], in [2], in test [3], in [4], in test [5] and in test [6] was “inactive” in each case. Moreover, the Potency entry in [7], in [8], in test [9], in test [10], in test [17] and in test [11] was “inactive” throughout. Also, the Potency result in test [13], in test [14] and in test [15] was “inactive” throughout. In test [12], the Potency is 9.6 µM (active) and 4.31 µM (active).

In the case of `COP(=S)(OC)Oc1ccc(Sc2ccc(OP(=S)(OC)OC)cc2)cc1`, the Potency result in test [1], in [2], in test [3], in [4], in [5] and in test [6] was “inactive” throughout. Moreover, the Potency entry in test [7], in [8], in test [9], in [10], in test [17] and in [12] was “inactive” throughout. The Potency result in [13], in [14], in [15] and in [16] was “inactive” in each case. For the same molecule, the Potency in test [19] was 61.1 µM (active) and inactive; in test [11] it was 61.1 µM (active) and inactive. In addition, the result in test [20] was inactive.

Take `O=[N+]([O-])/N=C1\NCCN1Cc1ccc(Cl)nc1`: the Potency entry in test [1], in test [2], in test [3], in [4], in [6] and in [7] was “inactive” in each case. In addition, the Potency result in [8], in test [9], in test [18], in [10], in [17] and in test [19] was “inactive” in each case. In addition, the Potency entry in test [11], in test [12], in [13], in [15] and in test [16] was “inactive” throughout. The molecule was called inactive in test [20].

As to `CC1(C)C(C(=O)OC(C#N)c2cccc(Oc3ccccc3)c2)C1(C)C` (stereo unspecified), the Potency result in test [1], in test [2], in test [3], in test [4], in test [5] and in test [6] was “inactive” each time. The Potency entry in test [7], in test [8], in [9], in test [10], in test [17] and in [12] was “inactive” throughout. For the same molecule, the Potency entry in [13], in test [15] and in [16] was “inactive” each time. Besides, the Potency in [11] is 54.9 µM (active) and inactive.
